This is an account of results in PubChem BioAssay (Tox21).

Inconclusive results are not listed. A number with no mark means an inactive call. The call rests on the fitted dose curve.
On the % scale 0 is the no-effect control and ±100 the full control effect.

The assay in a line: qHTS assay to identify small molecule agonists of the progesterone receptor (PR) signaling pathway - cell viability counter screen (AID 1346799). Further: nearly all actives have a fitted effect of over 45% in size. The conditions noted are these: PR-UAS-bla HEK293T viability, CellTiter-Glo luminescence, 16 h; series mostly up to 92.4 µM; activity change, negative = cytotoxicity: at the top concentration. The source says:
National Center for Advancing Translational Sciences [NCATS]
NIH Chemical Genomics Center [NCGC]
U.S. Environmental Protection Agency [EPA]
National Institutes of Environmental Health Sciences [NIEHS]
National Toxicology Program [NTP]
U.S. Food and Drug Administration [FDA]
Progesterone receptor (PR), a nuclear hormone receptor, plays an important role in development, metabolic homeostasis and reproduction. It is activated by the steroid hormone progesterone. Endocrine disrupting chemicals (EDCs) and their interactions with steroid hormone receptors like PR causes disruption of normal endocrine function. To identify the compounds that stimulate PR signaling, a PR-UAS-bla GripTite cell line i.e. PR-UAS-bla HEK293T (Invitrogen, Carlsbad, CA, USA) containing a beta-lactamase reporter gene under the control of an UAS response element was used to screen Tox21 10K compound library. The cytotoxicity of the Tox21 compound library against the PR-bla cell line was tested in parallel by measuring the cell viability using CellTiter-Glo assay in the same wells.
Tox21 Assay Protocol Summary:
PR-UAS-bla HEK293T cells were dispensed at 3,000 cells/5 uL of assay medium containing 2% charcoal stripped FBS per well into black wall/clear-bottom 1536-well plates using a Multidrop Combi (ThermoFisher Scientific, Waltham, MA) dispenser. After the assay plates were incubated at a 37C and 5% CO2 for 6 hr, 23 nL of compounds dissolved in DMSO, positive controls or DMSO only was transferred to the assay plate by a Pintool station (Kalypsys, San Diego, CA). The plates were incubated at 37C and 5% CO2 for 16 hr. Then 1 uL of LiveBLAzer B/G FRET substrate was added using a Flying Reagent Dispenser (FRD, Aurora Discovery, San Diego, CA), the plates were incubated at room temperature for 2 hours, and fluorescence intensity was measured by an Envision plate reader (PerkinElmer, Shelton, CT). For cell viability readout that measures cytotoxicity, 4 uL/well of CellTiter-Glo reagent was added into the assay plates using a FRD. After 30 min incubation at room temperature, the luminescence intensity in the plates was measured using a ViewLux (PerkinElmer) plate reader.
As to `CCN(CC)CCc1nc(-c2ccccc2)no1`, the “activity change, negative = cytotoxicity” value was 1.43% [at 42.5 µM].

As for `CC/C(=C\C(=N/O)C(N)=O)C(C)[N+](=O)[O-]` (stereo not given), the “activity change, negative = cytotoxicity” value is -35.8%.

Consider `Cc1cccc(OCCOc2cccc(C)c2)c1`, for which the “activity change, negative = cytotoxicity” value was 6.15%.

For the compound `Cc1ccccn1`, the “activity change, negative = cytotoxicity” value is 2.01%.

Consider `O=[N+]([O-])c1cccc(Cl)c1Cl`, for which the “activity change, negative = cytotoxicity” value was -0.244%.

On to `C=C(C)C(=O)OCCN(C)C`, for which the “activity change, negative = cytotoxicity” value is 0%.

Turning to `CC1=CC(=O)/C(=C(/C)O)C(=O)O1`, the “activity change, negative = cytotoxicity” value was 2.25%.

Regarding `C=CC[N+]1([C@H]2C[C@H]3[C@@H]4CC[C@H]5C[C@H](OC(C)=O)[C@@H](N6CCCCC6)C[C@]5(C)[C@H]4CC[C@]3(C)[C@H]2OC(=O)CC)CCCCC1`, the “activity change, negative = cytotoxicity” value is -26.7% [at 42.5 µM].

Regarding `CN1CCC(=C2c3ccccc3C=Cc3ccccc32)CC1`, the “activity change, negative = cytotoxicity” value was -29.9% [at 42.5 µM].

Turning to `Cc1cc(CC(=O)O)c(C)n1-c1ccc(Cl)cc1`, the “activity change, negative = cytotoxicity” value is -14.2% [at 42.5 µM].

As for `CC(Cc1cccc(C(F)(F)F)c1)NCCOC(=O)c1ccccc1` (stereo not given), the “activity change, negative = cytotoxicity” value is 6.18% [at 42.5 µM].

As for `CCOC(=O)CC(=O)c1cc(F)c(Cl)nc1Cl`, the “activity change, negative = cytotoxicity” value is 6.48%.

Consider `C[Si](C)O[Si](C)(C)O[Si](C)(C)O[Si](C)C`, for which the “activity change, negative = cytotoxicity” value is -6.88%.

In the case of `N#Cc1cc2ccccc2c2ccccc12`, the “activity change, negative = cytotoxicity” value was 5.38%.

Regarding `CC(C)NCC(O)c1cc(O)cc(O)c1` (stereo not given), the “activity change, negative = cytotoxicity” value is -2.38% [at 42.5 µM].

Consider `CCCCCC/C=C/C=O`, for which the “activity change, negative = cytotoxicity” value was -0.303%.

With `O=C(Cl)c1c(Cl)cccc1Cl`, the “activity change, negative = cytotoxicity” value is -20.9%.

Take `Cn1c(N)nc2nc[nH]c2c1=O`: the “activity change, negative = cytotoxicity” value is 0%.

Consider `CCCCCCCCCCCCCCCCCBr`, for which the activity change, negative = cytotoxicity is 10.6% [at 19 µM].

Take `C1=Cc2ccccc2C1`: the “activity change, negative = cytotoxicity” value is 1.4%.

For `CC1=CCC(C(C)C)C=C1` (stereo not given), the “activity change, negative = cytotoxicity” value is -11.9%.

Turning to `CCC(C)N(C)C(=O)c1cc2ccccc2c(-c2ccccc2Cl)n1` (stereo not given), the “activity change, negative = cytotoxicity” value was 17.8% [at 42.5 µM].

For `Nc1nc(N)c(-c2ccccc2)s1`, the “activity change, negative = cytotoxicity” value was 32.9% [at 42.5 µM].

For `CN(C)CCCNCCCN`, the “activity change, negative = cytotoxicity” value was -23.1%.

As for `O=C(NN1CCCC1)NS(=O)(=O)c1ccc(Cl)cc1`, the “activity change, negative = cytotoxicity” value is 1.35% [at 42.5 µM].

On to `O=C(CCN1CCN2CCCC2C1)N1c2ccccc2Sc2ccc(Cl)cc21` (stereo not given), for which the activity change, negative = cytotoxicity was -27.9% [at 19 µM].

For the compound `Cn1c(NCCN(CCO)CCCc2ccc([N+](=O)[O-])cc2)cc(=O)n(C)c1=O`, the “activity change, negative = cytotoxicity” value was 0% [at 42.5 µM].

Turning to `CC(C)NCC(O)COc1ccc(CC(N)=O)cc1` (stereo not given), the “activity change, negative = cytotoxicity” value is 3.1%.

As to `O=C(CC(=O)c1ccccc1)c1ccccc1`, the “activity change, negative = cytotoxicity” value is 5.09%.

With `Cc1c(Cn2ccnc2)c2ccccc2n1CCC(=O)O`, the “activity change, negative = cytotoxicity” value is 1.12% [at 42.5 µM].

Regarding `CC(C)c1cccc(C(C)C)c1NC(=O)NS(=O)(=O)c1cc(C(C)(C)O)co1`, the “activity change, negative = cytotoxicity” value was -10.5%.

Turning to `c1ccc(-c2nc[nH]c2-c2ccccc2)cc1`, the “activity change, negative = cytotoxicity” value was 0.657% [at 42.5 µM].

For `COc1ccc(OC)c(OC)c1`, the “activity change, negative = cytotoxicity” value is -3.04%.

As to `Oc1ccc(C(O)CNCCCCCCNCC(O)c2ccc(O)c(O)c2)cc1O` (stereo not given), the “activity change, negative = cytotoxicity” value is -0.85% [at 42.5 µM].

As to `Cc1ncsc1CCO`, the “activity change, negative = cytotoxicity” value is -30.3%.

For the compound `NCc1ccccc1`, the “activity change, negative = cytotoxicity” value is -1.22%.

As to `Cc1cc(NC(=O)C(=O)O)cc(C)c1Oc1ccc(O)c2c1CCC2`, the “activity change, negative = cytotoxicity” value is 0.857%.

Turning to `CC[C@@H]1C[C@H](N(Cc2cc(C(F)(F)F)cc(C(F)(F)F)c2)C(C)=O)c2cc(C(F)(F)F)ccc2N1C(=O)OC(C)C`, the “activity change, negative = cytotoxicity” value is 12.6%.

In the case of `CCOc1cc(OCC)c(C(=O)CCC(=O)O)cc1OCC`, the “activity change, negative = cytotoxicity” value is -11.1% [at 42.5 µM].

`COCCO`: the “activity change, negative = cytotoxicity” value was 5%.
